Experimental data: PubChem BioAssay
Active and inactive are the calls of the source.

Experiments:
Albumin (Bos taurus) = Albumin (Bos taurus) (UniProt P02769); experiment: bovine serum albumin binders on microarray, profiling panel, artefact control for SMM control protein annotation, biochemical, small-molecule microarray, Alexa647 label, 635/667 nm fluorescence (AID 1118); conditions: BSA-A647 binding, fluorescence 635 nm, higher = more signal;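 also: score merges 667 nm emission intensity and signal-to-noise per printed compound spot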
Albumin (Bos taurus), sequence (P02769 whole entry, looked up): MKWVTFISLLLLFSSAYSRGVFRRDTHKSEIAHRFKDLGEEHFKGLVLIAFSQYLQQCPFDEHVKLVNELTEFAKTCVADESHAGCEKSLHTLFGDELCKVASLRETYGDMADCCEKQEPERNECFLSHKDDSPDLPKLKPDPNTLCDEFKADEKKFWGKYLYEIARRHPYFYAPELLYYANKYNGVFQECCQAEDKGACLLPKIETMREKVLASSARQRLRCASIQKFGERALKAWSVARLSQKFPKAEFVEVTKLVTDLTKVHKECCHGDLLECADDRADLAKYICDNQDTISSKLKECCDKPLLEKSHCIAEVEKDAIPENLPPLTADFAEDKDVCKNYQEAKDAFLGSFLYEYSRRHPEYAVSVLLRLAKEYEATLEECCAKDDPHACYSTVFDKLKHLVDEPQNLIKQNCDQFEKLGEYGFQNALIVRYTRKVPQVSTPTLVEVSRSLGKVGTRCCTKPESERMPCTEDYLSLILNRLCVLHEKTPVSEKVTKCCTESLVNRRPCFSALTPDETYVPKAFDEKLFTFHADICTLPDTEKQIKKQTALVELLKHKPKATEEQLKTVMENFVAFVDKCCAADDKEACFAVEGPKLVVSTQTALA

[1] = small-molecule microarray binders of probe aXIP, primary screen, biochemical, NeuroSMM set, 635/667 nm fluorescence (AID 1119); conditions: higher = more signal, called active from +8 up or from −8 down;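 also: probe is the protein aXip251-270 applied at 1 µg/mL to compound-printed slides; binding of probe to printed compounds measured as 667 nm fluorescence plus signal to noise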
[2] = small-molecule binders of probe aNOTCH3, primary screen, biochemical, small-molecule microarray, 635/667 nm fluorescence (AID 1120); conditions: higher = more signal;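 also: probe is a biotin-tagged antibody raised against NOTCH3 rather than NOTCH3 protein; score merges spot fluorescence near 667 nm with spot signal to noise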
[3] = small-molecule binders of probe aNOTCH2, primary screen, biochemical, small-molecule microarray, 635/667 nm fluorescence (AID 1121); conditions: higher = more signal;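 also: score merges feature fluorescence read at 667 nm with its signal to noise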
[4] = biological target: Carbonic anhydrase 2 (Homo sapiens) (UniProt P00918); experiment: CAII small-molecule binders, profiling panel, biochemical, small-molecule microarray, Alexa647-labelled CAII (AID 1122); conditions: CAII-A647 binding fluorescence, higher = more signal
[5] = COS7 lysate on small-molecule microarray, probe aHis, 635 nm (AID 1123); conditions: COS7 cell lysate, fluorescence, higher = more signal;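 also: z-score combines 667nm fluorescence intensity with signal-to-noise per printed compound spot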
[6] = compound binding in COS7 lysate, probe aLAP1, primary screen, cell lysate, small-molecule microarray (AID 1124); conditions: probe aLAP1, fluorescence, higher = more signal;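 also: lysate comes from COS7 cells expressing LAP1 and is applied at 0.3 µg/mL; score merges spot fluorescence near 667 nm with signal-to-noise over triplicate slides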
Sam68 (KHDRBS1) = experiment: Sam68 small-molecule binders, primary screen, biochemical, small-molecule microarray, 635 nm fluorescence (AID 1125); conditions: small-molecule microarray binding, higher = more signal;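 also: score merges 667 nm channel intensity with signal to noise over triplicate slides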
[7] = system: Chordin-like protein 2 (CHRDL2); experiment: CHRDL2 small-molecule binders, primary screen, biochemical, small-molecule microarray, 635 nm fluorescence (AID 1126); conditions: small-molecule microarray binding, fluorescence 635 nm; higher = more signal;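 also: printed compound slides probed with Chrdl2 protein at 4 µg/mL for 1 h at 4 C; score merges 667 nm emission intensity with signal to noise over three replicate slides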
[8] = biological target: Concanavalin-A (Canavalia ensiformis) (UniProt P02866); experiment: ConA small-molecule binders, primary screen, artefact control for SMM control protein annotation, biochemical, small-molecule microarray, Alexa647 label, 635 nm (AID 1127); conditions: ConA-A647 binding fluorescence, higher = more signal;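 also: z combines 667 nm emission intensity with signal-to-noise across three replicate slides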
Concanavalin-A (Canavalia ensiformis), sequence (P02866 whole entry, looked up): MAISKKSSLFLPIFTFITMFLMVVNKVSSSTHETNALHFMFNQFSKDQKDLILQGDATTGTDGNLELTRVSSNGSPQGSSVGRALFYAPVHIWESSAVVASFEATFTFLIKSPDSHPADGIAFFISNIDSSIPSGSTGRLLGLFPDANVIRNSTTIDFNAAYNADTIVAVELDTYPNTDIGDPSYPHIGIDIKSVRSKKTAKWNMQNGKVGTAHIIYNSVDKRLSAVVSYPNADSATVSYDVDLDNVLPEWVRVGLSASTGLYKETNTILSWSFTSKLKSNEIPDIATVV

SMILES | composite z-score (Albumin (Bos taurus)) | composite Z-score [1] | composite z-score [2] | composite z-score [3] | composite z-score [4] | composite z-score [5] | composite z-score [6] | composite z-score (Sam68 (KHDRBS1)) | composite z-score [7] | composite z-score [8]
COCCOC(=O)N1C(=O)[C@@]2(c3cc(C#CCC(C(=O)OC)C(=O)OC)ccc31)[C@H](C(=O)N1CCCCCCC1)[C@H]1C(=O)O[C@H](c3ccccc3)[C@H](c3ccccc3)N1[C@@H]2c1ccccc1OCCO | 0.847 | 0.269 (inactive) | 1.91 | 0.689 | 0.761 | 3.14 | 1.16 | 1.29 | 1.44 | 1.06
CC1CC/C=C\[C@H]2OC34C=CCN(CCN5CCOCC5)C(=O)[C@H]3N(CCCCCCO)C(=O)[C@@H]4C2C(=O)O1 (stereo not given in full) | -0.0754 | 0.446 (inactive) | -0.438 | -0.14 | 0.864 | -0.686 | -0.362 | -0.715 | -0.756 | -1.53
NCCCC[C@@H]1NC(=O)[C@H]2C[C@@H](C(=O)O)[C@@H](c3cccc(OCCO)c3)N2C1=O | 0.294 | 1.71 (inactive) | 0.526 | -0.0106 | 0.396 | 2.88 | 0.521 | 1.29 | 1.39 | 1.1
COC(=O)C1(CC(C)C)C=C2C(=C(C(C)C)C(=O)C2C)CN1 (stereo not given) | -0.597 | 0.116 (inactive) | -0.0043 | -0.119 | 0.539 | 0.0678 | -0.463 | -0.923 | -0.699 | -2.07
CCCC=C(CCC)[C@@H](NC(=O)c1ccco1)c1ccc(C(=O)OC)cc1 | 0.779 | -0.0549 (inactive) | 0.281 | -0.0222 | 0.669 | 2.72 | 0.0767 | 1.31 | -0.618 | 0.939
Cc1ccc(S[C@]2(C(=O)NCCN3CCOCC3)CC(=O)N(C3CCCCC3)[C@@H]2c2ccc(CO)cc2I)cc1 | 0.81 | 0.918 (inactive) | -0.101 | -0.155 | 0.405 | 2.89 | -0.006 | 1.27 | 0.138 | 1.11
O=C1O[C@@H](c2ccccc2)[C@@H](c2ccccc2)N2[C@@H](c3ccc(O)cc3)[C@]3(C(=O)Nc4ccc(C#CC5=CCCCC5)cc43)[C@@H](C(=O)N3CCCCCCC3)[C@H]12 | 0.508 | 2.78 (inactive) | 1.24 | 0.276 | 0.589 | 2.97 | 1.85 | 1.29 | 0.543 | 0.702
C=CCNC(=O)[C@H]1[C@@H]2C(=O)O[C@@H](c3ccccc3)[C@@H](c3ccccc3)N2[C@@H](c2ccc(O)cc2)[C@]12C(=O)Nc1ccc(C#CC3=CCCCC3)cc12 | 0.135 | -0.121 (inactive) | -0.119 | 0.23 | 0.416 | 1.52 | 0.573 | 1.11 | 0.62 | 1.12
COc1cc2c(cc1O)C(c1ccc(CN3CCCC3)cc1)N(Cc1ccc([N+](=O)[O-])o1)CC2 (stereo not given) | 0.847 | 0.27 (inactive) | 0.0469 | -0.0959 | 0.91 | 0.542 | 0.774 | -0.768 | -0.881 | 0.387
C=CC(CO)NC(=O)OCC1c2ccccc2-c2ccccc21 (stereo not given) | -0.335 | 0.314 (inactive) | 0.0242 | -0.108 | -0.192 | 0.121 | -0.0184 | 0.0668 | 0.566 | 0.47
CN(C)CCCCNC(=O)[C@H]1C[C@H]2C(=O)NCC(=O)N2[C@H]1c1cccc(OCCO)c1 | -0.539 | 0.0388 (inactive) | -0.179 | -0.146 | 0.655 | 0.0949 | -0.235 | -0.705 | 0.281 | -0.408
C[N+](C)(C)CCCC[C@@H]1NC(=O)[C@H]2C[C@@H](C(=O)NCCCCCNC(=O)CS)[C@@H](c3ccc(O)cc3)N2C1=O | 0.896 | 0.325 (inactive) | -0.154 | -0.158 | 0.678 | 1.45 | 0.361 | 0.616 | 0.268 | 0.997
C=CCOC(=O)[C@H]1[C@@H]2C(=O)O[C@@H](c3ccccc3)[C@@H](c3ccccc3)N2[C@@H](c2ccc(OCCOC(=O)[C@@H]3C[C@@H]4C(=O)N[C@@H](Cc5ccccc5)C(=O)N4[C@@H]3c3ccc(O)cc3)cc2)[C@]12C(=O)Nc1ccccc12 | 0.527 | 0.129 (inactive) | 0.0382 | -0.181 | 0.67 | 1.74 | 0.509 | 1.3 | 1.11 | 1.16
CCCC=C(CCC)[C@@H](NC(=O)c1ccccc1)c1ccc(C(=O)OC)cc1 | -0.122 | -0.222 (inactive) | 1.21 | -0.166 | 0.526 | 1.77 | 0.0914 | 0.823 | 0.308 | 0.711
